# The supplement of paper PMC6992640
# Counter-ions that a name gives are not always drawn. ± gives the standard deviation of the averaged measurements.
# Tests used:
# Test in all cases: cell viability (% of vehicle); higher = less cytotoxic
# Conditions in all cases: 10 µM; 72 h
# HCI01 = system: HCI01 (cells of a triple-negative basal-like breast cancer xenograft)
# HCI03 = system: HCI03 (cells of an ER-positive luminal breast cancer xenograft)
# HCI09 = system: HCI09 (cells of a triple-negative luminal androgen receptor type breast cancer xenograft)
# HCI11 = system: HCI11 (cells of an ER-positive luminal breast cancer xenograft)
# HCI13 = system: HCI13 (cells of an ER-positive luminal breast cancer xenograft)
# HCI16 = system: HCI16 (cells of a triple-negative basal-like breast cancer xenograft)
# UCD52 = system: UCD52 (cells of a triple-negative basal-like breast cancer xenograft)
# WHIM2 = system: WHIM2 (cells of a triple-negative basal-like breast cancer xenograft)
# WHIM30 = system: WHIM30 (cells of a triple-negative basal-like breast cancer xenograft)
# 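Also: PDX cells carrying CMV promoter-driven luciferase, viability read as total photon flux per second by IVIS imaging following D-luciferin, vehicle control 0.1% DMSO.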
SMILES,cell viability (HCI01),cell viability (HCI03),cell viability (HCI09),cell viability (HCI11),cell viability (HCI13),cell viability (HCI16),cell viability (UCD52),cell viability (WHIM2),cell viability (WHIM30)
COc1ccc(-c2nc3ccc(C4=NNC(=O)CC4C)cc3[nH]2)cc1 (centres undefined) [Pimobendan],134 ± 7.2,132,129 ± 48,132,146 ± 11,121,119 ± 5.9,168.4 ± 1.3,119 ± 7
C[N+](C)(C)CCO.[Cl-] [Choline Chloride],135 ± 42,120,89.2 ± 11,78.8,73.78 ± 0.7,116,85.6 ± 10,105 ± 17,101 ± 3.5
Nc1ccn(C2OC(CO)C(O)C2O)c(=O)n1 (centres undefined) [Cytidine],101 ± 36,131,98.9 ± 9.3,105,87.1 ± 7,122,92.5 ± 19,108 ± 18,146 ± 29
CNCCC(Oc1ccccc1C)c1ccccc1.Cl (centres undefined) [Atomoxetine HCl],119 ± 8.9,145,111 ± 11,108,105 ± 3.7,130,85 ± 3.7,88.7 ± 17,180 ± 28
COc1ccc(-n2nc(C(N)=O)c3c2C(=O)N(c2ccc(N4CCCCC4=O)cc2)CC3)cc1 [Apixaban],100.8 ± 0.64,113,93.5 ± 17,173,149 ± 8.9,82.4,90.7 ± 6.2,97.6 ± 8.3,85.2 ± 14
CN(CCOc1ccc(CC2SC(=O)NC2=O)cc1)c1ccccn1.O=C(O)C=CC(=O)O (centres undefined) [Rosiglitazone maleate],132 ± 20,115,94 ± 16,90.1,107.5 ± 0.5,99.6,105 ± 7.2,156 ± 25,136 ± 25
O=S(=O)([O-])CCSSCCS(=O)(=O)[O-].[Na+].[Na+] [Dimesna],111 ± 23,150,97 ± 6.5,103,122 ± 15,124,111 ± 8.6,128 ± 9.9,125 ± 12
Cc1ccc(F)c(NC(=O)Nc2ccc(-c3cccc4[nH]nc(N)c34)cc2)c1 [Linifanib (ABT-869)],117 ± 45,165,54.2 ± 0.96,68.7,72 ± 2.6,120,92.18 ± 0.33,160 ± 47,139 ± 45
CNC(C)C1CCC(N)C(OC2C(N)CC(N)C(OC3OCC(C)(O)C(NC)C3O)C2O)O1.O=S(=O)(O)O (centres undefined) [Gentamycin Sulfate],119 ± 8.9,90.7,100 ± 26,101,94.4 ± 9.3,97,94.8 ± 20,72.4 ± 2,116 ± 21
CN1C2CCCC1CC(NC(=O)c1nn(C)c3ccccc13)C2.Cl (centres undefined) [Granisetron HCl],116 ± 6.1,111,90.4 ± 1.8,97.6,96.2 ± 16,89.6,113 ± 3.7,88.1 ± 22,115 ± 16
CCCNC1CCc2nc(N)sc2C1 (centres undefined) [Pramipexole],122 ± 25,111,113 ± 5.7,110,163 ± 2.5,151,114 ± 20,101.5 ± 0.41,100 ± 12
Cc1ccc(Nc2nccc(N(C)c3ccc4c(C)n(C)nc4c3)n2)cc1S(N)(=O)=O.Cl [Pazopanib Hydrochloride],123 ± 20,101,77.01 ± 0.6,96.8,75.6 ± 13,134,94.9 ± 13,127 ± 32,76.7 ± 5.5
C[N+]1(C)[C@@H]2C[C@@H](OC(=O)C(O)(c3cccs3)c3cccs3)C[C@H]1[C@@H]1O[C@@H]12.[Br-] [Tiotropium Bromide],124 ± 17,116,106 ± 18,102,116 ± 12,103,88.9 ± 4.2,94.7 ± 18,125 ± 12
CO[C@H]1/C=C/O[C@@]2(C)Oc3c(C)c(O)c4c(O)c(c5c(nc6cc(C)ccn65)c4c3C2=O)NC(=O)/C(C)=C\C=C\[C@H](C)[C@H](O)[C@@H](C)[C@H](O)[C@@H](C)[C@H](OC(C)=O)[C@@H]1C [Rifaximin (Xifaxan)],121 ± 13,115,114 ± 43,98.8,98.8 ± 33,97.6,91.9 ± 7.9,68.6 ± 13,128 ± 12
NCC(=O)CCC(=O)O [5-Aminolevulinic acid HCl],79.2 ± 41,132,89.9 ± 2.3,83.2,113 ± 24,164,82.6 ± 7.6,129 ± 24,146 ± 6.6
CCCC1CC(C(=O)NC(C(C)Cl)C2OC(SC)C(O)C(O)C2O)N(C)C1.Cl (centres undefined) [Clindamycin HCl],101 ± 7.5,122,99.45 ± 0.17,104,88.2 ± 19,142,117 ± 2.3,106 ± 33,122 ± 2.6
O=C(O)c1cccnc1 [Nicotinic Acid],97.2 ± 15,119,100 ± 20,87.3,112 ± 18,98.5,92.8 ± 2.8,84.3 ± 10,143.6 ± 0.45
Cl.NCCCC(N)(C(=O)O)C(F)F.O (racemic) [DL-α-Difluoromethylornithine (hydrochloride hydrate)],94.2 ± 12,94,92.3 ± 10,65.9,80.9 ± 5.2,99.2,85.3 ± 3.9,91.9 ± 5.5,97.1 ± 3.2
CN(C)CC(c1ccc(O)cc1)C1(O)CCCCC1 (centres undefined) [Desvenlafaxine],84 ± 2.4,118,92.5 ± 18,80.5,90.1 ± 13,126,92.2 ± 9.2,79.9 ± 7.9,124 ± 7.7
CCCCCCCCCCCCCCCCO [1-Hexadecanol],108 ± 3.9,95.9,97.8 ± 12,95.2,107 ± 84,109,67.1 ± 5.9,94.2 ± 11,84.7 ± 8.4

SMILES,cell viability (HCI01),cell viability (HCI03),cell viability (HCI09),cell viability (HCI11),cell viability (HCI13),cell viability (HCI16),cell viability (UCD52),cell viability (WHIM2),cell viability (WHIM30)
CC1(C)CCC(C)(C)c2cc(NC(=O)c3ccc(C(=O)O)cc3)ccc21 [Tamibarotene],108 ± 22,63.1,65.6 ± 45,95.9,73.8 ± 30,77.1,124 ± 10,98.1 ± 28,121 ± 9.1
O=c1c(-n2ccnn2)c[nH]n1-c1cc(N2CCOCC2)ncn1 [Molidustat (BAY85-3934)],142 ± 4.8,121,27.2 ± 1.8,121,,,163 ± 3.5,104 ± 7.3,
CC1(C)O[C@@H]2C[C@H]3[C@@H]4CCC5=CC(=O)CC[C@]5(C)[C@@]4(F)[C@@H](O)C[C@]3(C)[C@]2(C(=O)CCl)O1 [Halcinonide],123 ± 21,144,146 ± 72,133,,,168 ± 24,105 ± 1.8,177 ± 4.2
CC12C=CC(=O)C=C1CCC1C2C(O)CC2(C)C1CCC2(O)C(=O)CO (centres undefined) [Prednisolone],135 ± 39,175,166 ± 82,132,,,173 ± 4.8,114 ± 2.7,
CCC(=O)OCC(=O)C1(OC(=O)CC)C(C)CC2C3CCC4=CC(=O)C=CC4(C)C3(F)C(O)CC21C (centres undefined) [Betamethasone Dipropionate],126 ± 23,138,150 ± 25,136,,,147 ± 14,92.3 ± 26,
CC(=O)OCC(=O)C1(O)C(C)CC2C3CCC4=CC(=O)C=CC4(C)C3(F)C(O)CC21C (centres undefined) [Dexamethasone acetate],114 ± 33,160,131 ± 45,138,,,149 ± 10,119 ± 43,149 ± 22
CC(=O)OCC(=O)[C@@]12OC(C)(C)O[C@@H]1C[C@H]1[C@@H]3C[C@H](F)C4=CC(=O)C=C[C@]4(C)[C@@]3(F)[C@@H](O)C[C@@]12C [Fluocinonide],75.9 ± 53,179,127 ± 39,129,,,156 ± 2.6,94.6 ± 31,175.6 ± 0.94
CCCC(=O)OC1(C(=O)COC(C)=O)CCC2C3CC(F)C4=CC(=O)C=CC4(C)C3(F)C(O)CC21C (centres undefined) [Difluprednate],110 ± 13,137,134 ± 37,116,,,177 ± 21,128 ± 7.3,175 ± 11
CC12CCC(=O)C=C1CCC1C2C(O)CC2(C)C1CCC2(O)C(=O)CO (centres undefined) [Hydrocortisone],103 ± 13,126,132 ± 57,113,,,124 ± 4.5,95.6 ± 4.8,198 ± 13
Cc1ccc(C)c(OCCCC(C)(C)C(=O)O)c1 [Gemfibrozil],99.9 ± 25,118,131 ± 54,112,,,124 ± 17,98.3 ± 12,
O=C([O-])CC(O)CC(O)C=Cc1c(C2CC2)nc2ccccc2c1-c1ccc(F)cc1.O=C([O-])CC(O)CC(O)C=Cc1c(C2CC2)nc2ccccc2c1-c1ccc(F)cc1.[Ca+2] (centres undefined) [Pitavastatin Calcium],83.9 ± 10,78.4,53.9 ± 27,,148 ± 27,113,50.2 ± 1.3,67.8 ± 23,93.3 ± 4.9
CC1CC2C3CCC4=CC(=O)C=CC4(C)C3(Cl)C(O)CC2(C)C1(OC(=O)c1ccco1)C(=O)CCl (centres undefined) [Mometasone furoate],94.8 ± 29,151,118 ± 30,115,,,139.5 ± 0.18,83.5 ± 7.3,
NCCC(O)(P(=O)(O)O)P(=O)(O)O [Pamidronate],167 ± 8.5,112,56 ± 19,144,,,137 ± 19,,143.9 ± 0.96
Cl.N=C(N=C(N)N)N1CCOCC1 [Moroxydine HCl],91.5 ± 36,114,92.5 ± 3.5,89.2,,138,87.98 ± 0.46,70.25 ± 0.58,164.7 ± 0.024
CCCC(NC(=O)C1C2CCCC2CN1C(=O)C(NC(=O)C(NC(=O)c1cnccn1)C1CCCCC1)C(C)(C)C)C(=O)C(=O)NC1CC1 (centres undefined) [Telaprevir (VX-950)],154 ± 43,102,80.2 ± 12,,96.4 ± 12,144,123 ± 6.4,96.2 ± 12,165 ± 15
CCN(CC)CC#CCOC(=O)C(O)(c1ccccc1)C1CCCCC1.Cl (centres undefined) [Oxybutynin chloride],175 ± 51,170,139 ± 59,140,,178,109 ± 10,166 ± 20,85.9 ± 14
CCC(=O)OC1(C(=O)SCF)C(C)CC2C3CC(F)C4=CC(=O)C=CC4(C)C3(F)C(O)CC21C (centres undefined) [Fluticasone propionate],76.7 ± 52,166,128 ± 33,133,,,128 ± 14,102 ± 44,
CC(C)[N+]1(C)C2CCC1CC(OC(=O)C(CO)c1ccccc1)C2.[Br-] (centres undefined) [Ipratropium Bromide],138 ± 45,151,158 ± 79,108,,,148 ± 5.2,103 ± 15,180 ± 23
CCc1c2c(nc3ccc(OC(=O)N4CCC(N5CCCCC5)CC4)cc13)-c1cc3c(c(=O)n1C2)COC(=O)C3(O)CC (centres undefined) [Irinotecan],110 ± 6,133,174 ± 80,,121 ± 2.2,140,107 ± 6.1,67.4 ± 6.7,113 ± 8.8
CC1(C)O[C@@H]2C[C@H]3[C@@H]4C[C@H](F)C5=CC(=O)C=C[C@]5(C)[C@@]4(F)[C@@H](O)C[C@]3(C)[C@]2(C(=O)CO)O1 [Fluocinolone Acetonide],84 ± 59,154,132 ± 27,120,,,131 ± 17,109 ± 34,
